Screens: PubChem, several laboratories
AddAB inh: growth inhibition of E. coli expressing H. pylori AddAB, primary screen, AddAB inhibitor project, absorbance | inhibition, % at 11.9 µM | actives 0.29% (n = 330,000) | AID 435030, 2010; in the data active = inhibition above about 12%
Tat export inh: E. coli Tat export inhibitors, primary screen, MC4100, TorA-mCherry reporter, fluorescence, single point. inhibition, % at 10 µM. actives 0.036% (n = 340,000). AID 488895, 2010;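 active = mean replicate inhibition at least 50% and at least half of replicates individually reaching 50%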;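 also: exported cargo escapes ClpAP degradation while cytoplasmic cargo is degraded and loses fluorescence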
E coli growth-1: E. coli growth inhibition, primary screen, OD600; OD600 absorbance (test concentration not listed); Escherichia coli growth, 23 h; active compounds read low; AID 1053175, 2014; actives 0.21% (n = 330,000);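 active = OD600 absorbance below the run mean of sample wells minus 3.6 SD, in any replicate, cut at about 0.56 in these data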
phage Ecoli inh: growth loss of phage-infected E. coli, primary screen, RecBCD inhibitor project, absorbance, with phage, HTS; inhibition, % at 11.9 µM; actives 0.26% (n = 360,000); in the data active = inhibition above about 11%
E coli growth-2: E. coli V3065 growth inhibition, primary screen, counter-screen for AddAB inhibitor project, absorbance, OD600; inhibition, % at 11.9 µM; 18 h; actives 0.27% (n = 330,000);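 active = inhibition above the campaign's mean inhibition across all tested compounds plus 3 SD, cut at about 9.9% in these data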;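 also: uninfected addAB+ strain grown without phage in ampicillin broth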
AddAB confirm: growth loss of phage-infected E. coli expressing H. pylori AddAB, confirmation, AddAB inhibitor project, absorbance, E. coli V3065, T4 phage, triplicate | shares compounds with AddAB inh | OD; T4 phage with gene 2 nonsense mutations | inhibition, % at 11.9 µM | actives 64% (n = 880);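 active = mean inhibition above a set limit taken from the earlier primary screen, cut at about 13% in these data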;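 also: higher means less bacterial growth since AddAB block lets phage replicate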
RecBCD counter: growth loss of RecBCD+ E. coli with mutant T4 phage, counter-screen for AddAB inhibitor project, absorbance, V66 E. coli; shares compounds with AddAB inh; actives 73% (n = 880); inhibition, % at 11.9 µM; OD growth;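 active = mean inhibition above the mean of solvent-only control wells plus 3 SD, cut at about 4% in these data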;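 also: optical density read after an 18 h incubation at 37 °C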
Bact viability: bacterial viability inhibition counter-screen, confirmation, counter-screen for AddAB inhibitor project, absorbance | actives 35% (n = 880) | inhibition, % at 11.9 µM | shares compounds with AddAB inh | absorbance (AddAB counterscreen); in the data active = inhibition above about 25%
RecBCD conf: growth loss of phage-infected RecBCD+ E. coli, confirmation, RecBCD inhibitor project, absorbance, E. coli V66, T4 gene 2 phage; actives 45% (n = 890); shares compounds with phage Ecoli inh; E. coli V66 + T4 2- phage, growth OD; inhibition, % at 11.9 µM;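 active = mean inhibition over triplicates exceeding the hit threshold derived in the original primary screen, cut at about 11% in these data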
Ecoli viability: E. coli viability inhibition, counter-screen for RecBCD inhibitor project, absorbance, high throughput; shares compounds with phage Ecoli inh; absorbance (OD) growth; inhibition, % at 11.9 µM; actives 29% (n = 890); AID 651983, 2013; in the data active = inhibition above about 20%;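 also: E. coli strain V66 grown with compound alone and no phage infection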
AddAB phage OD: growth loss of phage-infected AddAB-carrying E. coli, confirmation, counter-screen for RecBCD inhibitor project, absorbance, E. coli V3065, T4 phage; inhibition, % at 11.9 µM; E. coli expressing H. pylori AddAB + T4 phage, OD growth; gene 2 mutant T4, recBCD-deleted host; shares compounds with phage Ecoli inh; AID 651984, 2013; actives 45% (n = 890);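 active = mean inhibition above the solvent-only control wells' mean plus 3 SD, cut at about 22% in these data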;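 also: higher means less bacterial growth from phage killing when AddAB is blocked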
A number is an active result. This is a sample that favours compounds with a hit; in the whole collection about 0.5% have one here.

O=C(C=Cc1cccs1)N1CCC2(CC1)Oc1ccc(Cl)cc1C(=O)C21CC(c2ccc(Cl)cc2)=NO1 (stereo unspecified) was read as E coli growth-1 inactive.
Screening COc1ccc(S(=O)(=O)Nc2cccc3c2OC(CN(C)Cc2ccccc2)C(C)CN(C(C)CO)C3=O)cc1 (stereo unspecified) returned E coli growth-1 inactive.
CNc1ncnc(Sc2nc(N)nc3nc[nH]c23)c1[N+](=O)[O-] was read as Tat export inh inactive, phage Ecoli inh 62, RecBCD conf 55, Ecoli viability 65 and AddAB phage OD 79.
`CC(CC(=O)Nc1ccccn1)=NNC(=O)c1ccccc1` gave E coli growth-1 inactive.
Screening COCCCN1C(=O)C(=O)C(=C(O)c2ccc(OC(C)C)cc2)C1c1ccc(O)c(OC)c1 (stereo unspecified) returned E coli growth-1 inactive.
For Nc1cc(=O)[nH]c(SCC=Cc2ccccc2)n1 the results were E coli growth-1 inactive.
For Cc1ccc(-c2cc(C(=O)Nc3ccncc3)c3ccccc3n2)cc1 the results were AddAB inh inactive, Tat export inh inactive, E coli growth-1 inactive, phage Ecoli inh inactive and E coli growth-2 inactive.
For Cc1n[nH]c(=S)n(NC(=O)CC(=O)Nn2c(=S)[nH]nc(C)c2=O)c1=O the results were AddAB inh 19, Tat export inh inactive, E coli growth-1 inactive, phage Ecoli inh 16, E coli growth-2 13, AddAB confirm 33, RecBCD counter 15, Bact viability 32, RecBCD conf 14, Ecoli viability inactive and AddAB phage OD 35.
For CCCCNC(=O)C(=O)NN=Cc1ccc(OCC(=O)Nc2cccc(OC)c2)c(OC)c1 the results were E coli growth-1 inactive.
For Cc1ccc(C=Nn2c(C3CCCCC3)n[nH]c2=S)o1 the results were E coli growth-1 inactive.
For O=C(N/N=C/c1ccc(O)cc1O)C(=O)N/N=C/c1ccc(O)cc1O the results were AddAB inh 28, Tat export inh inactive, phage Ecoli inh 22, E coli growth-2 30, AddAB confirm 22, RecBCD counter 24, Bact viability inactive, RecBCD conf 19, Ecoli viability 21 and AddAB phage OD 29.
`O=C(NNC(=O)c1cc(-c2ccncc2)nc2ccccc12)c1ccccc1O` gave AddAB inh 29, Tat export inh inactive, E coli growth-1 inactive, phage Ecoli inh 24, E coli growth-2 26, AddAB confirm 18, RecBCD counter 18, Bact viability inactive, RecBCD conf 12, Ecoli viability inactive and AddAB phage OD inactive.
For COc1cc(CCCN2CCNCC2CC2CCCCC2)cc(OC)c1OC (stereo unspecified) the results were E coli growth-1 inactive.
Cc1cc(O)c(C(C)C)cc1N=Nc1ccccc1C(=O)O was read as AddAB inh inactive, Tat export inh inactive, E coli growth-1 inactive, phage Ecoli inh inactive and E coli growth-2 inactive.
`O=C(Nc1ccncc1)Nc1cccc(C(F)(F)F)c1` gave AddAB inh inactive, Tat export inh inactive, E coli growth-1 inactive, phage Ecoli inh inactive and E coli growth-2 inactive.
CS(=O)(=O)n1nc(-c2ccc(Cl)cc2)nc1N was read as AddAB inh inactive, Tat export inh inactive, E coli growth-1 inactive, phage Ecoli inh inactive and E coli growth-2 inactive.
`CC(=O)NC(c1ccc(C)cc1)c1cc(Cl)c2cccnc2c1O` (stereo unspecified) gave Tat export inh inactive, phage Ecoli inh 21, RecBCD conf 12, Ecoli viability inactive and AddAB phage OD inactive.
For O=C(NC(c1ccccc1)c1c(O)ccc2ccccc12)c1ccccc1Cl (stereo unspecified) the results were AddAB inh inactive, Tat export inh inactive, E coli growth-1 inactive, phage Ecoli inh inactive and E coli growth-2 inactive.
Screening Cc1cc(NS(=O)(=O)c2ccc(N)cc2)no1 returned AddAB inh 12, phage Ecoli inh 16, E coli growth-2 10, AddAB confirm 18, RecBCD counter 9.4, Bact viability inactive, RecBCD conf inactive, Ecoli viability inactive and AddAB phage OD 27.
`Oc1c(C(c2ccc(Cl)cc2)N2CCCC2)cc(Cl)c2cccnc12` (stereo unspecified) gave AddAB inh 17.4, Tat export inh inactive, E coli growth-1 inactive, phage Ecoli inh 19.5, E coli growth-2 23.5, AddAB confirm inactive, RecBCD counter 8.4, Bact viability inactive, RecBCD conf inactive, Ecoli viability inactive and AddAB phage OD inactive.
Screening O=C(N/N=C/c1ccc(O)cc1O)c1ccc(CN2C(=O)c3cccc4cccc2c34)cc1 returned AddAB inh 14, Tat export inh inactive, phage Ecoli inh 22, E coli growth-2 25, AddAB confirm 16, RecBCD counter 20, Bact viability inactive, RecBCD conf inactive, Ecoli viability inactive and AddAB phage OD inactive.
`C(=N\Nc1nc2ccccc2s1)/c1ccccn1` gave AddAB inh 15, phage Ecoli inh 21, E coli growth-2 16, AddAB confirm 19, RecBCD counter 14, Bact viability inactive, RecBCD conf inactive, Ecoli viability inactive and AddAB phage OD inactive.
